# Assay results reported in publication PMC5540273 (PLoS ONE, 2017).
# How the values were obtained:
# Conditions in all cases: concentration: 1 μM, replicates: in singlicate; n = 1
# CAMK2D = test system: CAMK2D
# CAMK2G = test system: CAMK2G
# CAMK4 = test system: CAMK4
# CAMKK1 = test system: CAMKK1
# CAMKK2 = test system: CAMKK2
# CASK = test system: CASK
# CDC2L1 = test system: T1, CDC2L1
# T1 construct: gene CDK11B
# CDC2L2 = test system: CDC2L2
# CDC2L5 = test system: T2, CDC2L5
# T2 construct: gene CDK13
# CDK11 = test system: T3, CDK11
# T3 construct: gene CDK19
# CDK2 = test system: CDK2
# CDK3 = test system: CDK3
# CDK4-cyclinD1 = test system: CDK4-cyclinD1
# CDK4-cyclinD3 = test system: CDK4-cyclinD3
# CDK4 = test system: CDK4
# CDK5 = test system: CDK5
# CDK7 = test system: CDK7
# CDK8 = test system: CDK8
# CDK9 = test system: CDK9
# CDKL1 = test system: CDKL1
# 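Also: KINOMEscan kinase panel screen.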
SMILES,%Inh (CAMK2D),%Inh (CAMK2G),%Inh (CAMK4),%Inh (CAMKK1),%Inh (CAMKK2),%Inh (CASK),%Inh (CDC2L1),%Inh (CDC2L2),%Inh (CDC2L5),%Inh (CDK11),%Inh (CDK2),%Inh (CDK3),%Inh (CDK4-cyclinD1),%Inh (CDK4-cyclinD3),%Inh (CDK4),%Inh (CDK5),%Inh (CDK7),%Inh (CDK8),%Inh (CDK9),%Inh (CDKL1)
Cc1ccc(C)c(NC(=O)NCCNc2ccnc(Nc3ccc(F)cc3)n2)c1 [GSK1379878],18%,21%,0%,0%,2%,0%,0%,17%,0%,6%,0%,0%,0%,0%,43%,0%,0%,29%,0%,0%
FC(F)(F)c1cc(Nc2nccc(-c3c(-c4ccc(Cl)cc4)nn4ncccc34)n2)ccc1Cl [GW829351],0%,0%,0%,2%,0%,11%,0%,0%,0%,0%,0%,34%,0%,0%,0%,0%,0%,58%,0%,0%
CC(=O)Nc1n[nH]c2ncc(-c3ccccc3)cc12 [SB-548492],0%,17%,0%,0%,4%,0%,0%,14%,21%,0%,8%,12%,0%,1%,25%,11%,17%,0%,0%,30%
CC(C)N1CCC(n2cnc(-c3ccc(F)cc3)c2-c2ccnc(N)n2)CC1 [SB-223132],1%,4%,0%,21%,6%,0%,5%,19%,0%,10%,0%,28%,0%,0%,10%,0%,0%,54%,0%,57%
CSc1ccc(NC2=C(c3ccccc3Cl)C(=O)NC2=O)cc1 [SB-342411],28%,36%,0%,5%,25%,26%,0%,0%,0%,0%,10%,26%,61%,30%,0%,0%,43%,7%,0%,13%
COc1ccc(Nc2nccc(N3CCC(NC(=O)Nc4ccc5c(c4)OCO5)C3)n2)cc1 (stereo not drawn) [GSK1379745],7%,20%,0%,29%,9%,5%,0%,0%,0%,46%,73%,2%,42%,0%,32%,2%,0%,46%,0%,1%
Cn1cc(-c2ccc3c(c2)CCN3C(=O)Cc2cccc(C(F)(F)F)c2)c2c(N)ncnc21 [GSK2606414],0%,5%,0%,7%,0%,75%,0%,0%,0%,37%,0%,0%,0%,0%,6%,0%,0%,34%,0%,0%
Nc1nc(-c2ccccn2)c(-c2ccnc3ccccc23)s1 [GW548057],6%,20%,0%,13%,21%,26%,0%,11%,0%,10%,0%,5%,49%,0%,0%,0%,2%,56%,0%,12%
FC(F)(F)c1ccc(-c2cc(-c3c[nH]nc3-c3ccccn3)ccn2)cc1 [GW599550],12%,27%,0%,11%,23%,0%,0%,26%,0%,17%,2%,20%,11%,0%,35%,0%,0%,32%,0%,2%
Cl.c1ccc(Cn2ccc3cc(Nc4ncnc5ccccc45)ccc32)cc1 [GW275568],24%,27%,0%,16%,29%,17%,23%,28%,0%,19%,1%,16%,0%,16%,31%,0%,13%,5%,27%,18%
Cc1ccc(O)cc1Nc1cc(C(F)(F)F)nc2ccc(-c3ccncc3)cc12 [GW630823],2%,16%,0%,11%,16%,1%,17%,0%,0%,0%,5%,0%,0%,0%,0%,0%,0%,0%,5%,20%
Nc1nc(-c2ccc3c(N)n[nH]c3c2)cc(N2CCC[C@@H](C(=O)Nc3ccccc3)C2)n1.O=C(O)C(F)(F)F.O=C(O)C(F)(F)F [GSK2288359],0%,22%,0%,11%,16%,5%,0%,19%,0%,0%,0%,0%,0%,0%,0%,0%,0%,23%,0%,15%
Fc1cccc(COc2ccc(Nc3ncnc4cc[nH]c34)cc2Cl)c1,9%,11%,0%,11%,0%,0%,17%,11%,0%,26%,11%,6%,6%,10%,0%,21%,17%,8%,11%,2%
Clc1cc(Nc2ncnc3cc[nH]c23)ccc1OCc1ccccn1,19%,0%,0%,0%,0%,0%,12%,15%,0%,29%,8%,1%,10%,0%,10%,22%,29%,0%,30%,16%
Nc1nc(-c2cccnc2)c(-c2ccnc3ccccc23)s1 [GW684083],2%,27%,0%,0%,19%,14%,0%,12%,0%,8%,0%,11%,16%,0%,41%,0%,0%,46%,0%,13%
N#Cc1ccc(Oc2ccc(Nc3ncnc4cc[nH]c34)cc2Cl)cc1,13%,10%,3%,6%,11%,0%,14%,10%,0%,3%,6%,2%,11%,6%,0%,0%,27%,13%,17%,27%
Fc1ccc(-c2ncn(CCCNCc3ccccc3)c2-c2ccncc2)cc1,0%,0%,4%,0%,0%,27%,0%,0%,18%,0%,0%,7%,0%,13%,0%,4%,27%,0%,0%,0%
Oc1ccc2ncnc(Nc3ccc(OCc4ccccc4)cc3)c2c1 [GI262866],1%,2%,0%,0%,0%,8%,0%,0%,0%,36%,0%,22%,0%,0%,16%,0%,0%,21%,0%,0%
COc1ccc(Nc2nccc(N3CCC(NC(=O)c4cccc(NC(C)=O)c4)C3)n2)cc1 (stereo not drawn) [GSK1379732],8%,26%,3%,0%,26%,13%,0%,11%,0%,15%,0%,0%,20%,0%,0%,0%,3%,56%,0%,9%
Clc1ccc(-c2cc(-c3c[nH]nc3-c3ccccn3)ccn2)cc1 [GW681251],0%,8%,0%,0%,0%,44%,0%,0%,0%,0%,22%,42%,7%,0%,0%,0%,0%,11%,0%,15%
CNc1nccc(-c2c(-c3ccc(F)cc3)ncn2C2CCN(C)CC2)n1 [SB-222903],0%,0%,7%,0%,0%,11%,4%,13%,0%,0%,0%,0%,0%,0%,0%,0%,0%,46%,1%,13%
